Measurements as given in PubChem BioAssay (NCATS).
“And” between values parts separate entries of the source, which are not always exact repeats. Equal entries are not always repeated. Unmarked numbers belong to inactive results. Records with an inconclusive call do not appear. A call without a number means that no potency is given here. The source made the active and inactive calls. Unless noted, the call rests on the fitted dose curve; in most records, active means well fitted curve in the direction sought with a large enough effect; inconclusive means small, poorly fitted or top-dose-only effect, or another doubt; inactive means no such curve, though single readings can be large; an effect the other way counts as inactive or inconclusive.

Columns and labels:
[1] = qHTS to identify inhibitors of the type 1 interferon - major histocompatibility complex class I in skeletal muscle: primary screen against the NCATS LOPAC collection (AID 1347405);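 further: lytic HiBiT luminescence reporting HLA-B protein level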
Summary of the method: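 Luminescence from HiBiT fused to endogenous HLA-B in CRISPR-engineered human myoblasts served as the read-out. Cells received 4.0 ng/ml IFN-beta plus compound (seven concentrations, 1:4.3 steps, highest 46 uM final) for 24 hrs before lytic detection.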

[2] = qHTS to identify inhibitors of the type 1 interferon - major histocompatibility complex class I in skeletal muscle: primary screen against the NCATS Pharmaceutical Collection (AID 1347407);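 further: luminescence of HiBiT knocked into endogenous HLA-B as interferon-induced MHC class I level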
Summary of the method: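 Compounds […] were added to CRISPR-engineered HLA-B-HiBiT C25cl48 human myoblasts with 4.0 ng/ml IFN-beta. After 24 hrs at 37 C, cells were lysed and HiBiT luminescence measured.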

[3] = qHTS for inhibitors of adenylyl cyclases using a fission yeast platform: a pilot screen against the NCATS LOPAC library (AID 1347410)
Summary of the method: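 GFP from fbp1-GFP reporter, read by Acumen laser cytometry, indicates AC inhibition in fission yeast expressing AC9, GNAS and PDE4D2. Cells grown 18 h in the dark at 30C with compounds, final up to 57 uM.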

[4] = target: Protein phosphatase 1D (Homo sapiens) (UniProt O15297); assay: RapidFire Mass Spectrometry qHTS Assay for Modulators of WT P53-Induced Phosphatase 1 (WIP1) (AID 1347424);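 further: amount of dephosphorylated VEPPL-S-QETFS peptide product formed by WIP1; series mostly up to about 63 µM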
Protein phosphatase 1D (Homo sapiens), sequence (O15297 whole entry, looked up): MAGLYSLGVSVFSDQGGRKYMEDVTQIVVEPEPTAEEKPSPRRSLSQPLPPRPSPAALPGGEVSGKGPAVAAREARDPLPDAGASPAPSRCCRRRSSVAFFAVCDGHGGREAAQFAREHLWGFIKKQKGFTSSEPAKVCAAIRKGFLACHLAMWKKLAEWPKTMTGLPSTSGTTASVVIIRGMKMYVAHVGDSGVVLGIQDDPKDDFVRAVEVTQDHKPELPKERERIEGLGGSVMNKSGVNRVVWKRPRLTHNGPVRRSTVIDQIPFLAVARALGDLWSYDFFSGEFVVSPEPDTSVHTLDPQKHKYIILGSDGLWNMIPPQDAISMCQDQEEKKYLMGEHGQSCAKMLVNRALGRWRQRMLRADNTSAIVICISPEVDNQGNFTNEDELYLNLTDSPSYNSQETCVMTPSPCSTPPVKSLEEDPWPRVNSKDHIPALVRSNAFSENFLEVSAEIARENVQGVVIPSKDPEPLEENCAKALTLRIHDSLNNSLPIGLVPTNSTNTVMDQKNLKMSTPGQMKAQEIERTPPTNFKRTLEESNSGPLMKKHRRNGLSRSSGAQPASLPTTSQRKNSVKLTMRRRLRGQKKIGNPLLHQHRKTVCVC
Summary of the method: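 10 nM WIP1 + cpd, 1 h RT; + 2 uM VEPPL-pS-QETFS, 5 min RT; stop 0.5% formic acid; labelled product standard 1 uM; RapidFire MS. Buffer 50 mM Tris pH 7.5, 30 mM MgCl2, 1 mM TCEP.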

[5] = target: Protein phosphatase 1D (Homo sapiens) (UniProt O15297); assay: Rhodamine-PBP qHTS Assay for Modulators of WT P53-Induced Phosphatase 1 (WIP1) (AID 1347425)
Summary of the method: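 WIP1 (5 nM final) was preincubated with compound for 1 hour at room temperature. It then dephosphorylated 10 uM VEPPL-pS-QETFS peptide in Tris-HCl pH 7.5 with 30 mM MgCl2. Released Pi was detected by 10 uM Rh-PBP fluorescence (ex 525/em 598 nm) read at 1-min intervals for 11 min, as delta f1 - f0.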

[6] = Validation qHTS assay for inhibitors of Activation Induced Cytidine Deaminase (AID): UDG Counterscreen signal (AID 1347427)
Summary of the method: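 Counterscreen read of UDG activity (2 U/mL, 4/3x) in the FRET deamination format with AID (1 uM, 4/3x), DJC20/DJC23 substrates (250 nM, 4x), 4 h at room temperature. NaOH stop, fluorescence at 560 ex/665 em.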

[7] = target: Single-stranded DNA cytosine deaminase (Homo sapiens) (UniProt Q9GZX7); assay: Validation qHTS assay for inhibitors of Activation Induced Cytidine Deaminase (AID): AID signal (AID 1347429)
Single-stranded DNA cytosine deaminase (Homo sapiens), sequence (Q9GZX7 whole entry, looked up): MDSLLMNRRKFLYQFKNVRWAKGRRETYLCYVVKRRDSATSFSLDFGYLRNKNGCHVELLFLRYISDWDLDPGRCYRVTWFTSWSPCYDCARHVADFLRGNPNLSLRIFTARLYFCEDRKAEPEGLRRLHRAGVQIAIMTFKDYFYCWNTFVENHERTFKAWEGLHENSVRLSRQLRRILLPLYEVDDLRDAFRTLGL
Summary of the method: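 Fluorescence at 540 nm excitation and 590 nm emission reports ssDNA cytosine deamination by AID, with UDG in the same well. Compound-treated reactions ran 4 hr at room temperature with DJC20/DJC23 substrate, followed by 30 min NaOH treatment.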

[8] = Primary qHTS for inhibitors of La Crosse Virus (LACV) - induced cell death in SH-SY5Y cells (AID 1508616);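 further: top concentration of the series differs between compounds; higher means more rescue of cells from virus-induced death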
Summary of the method: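 Protection against LACV-induced cell death is scored in SH-SY5Y cells exposed to compounds and virus (0.01 MOI) for 6 days. Data normalized to virus-infected DMSO wells and virus-free DMSO wells.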

[9] = target: Calcium and integrin-binding protein 1 (Homo sapiens) (UniProt Q99828); assay: Validation qHTS for Identification of Calcium Integrin Binding protein 1 (CIB1) Competitor (AID 1508618)
Calcium and integrin-binding protein 1 (Homo sapiens), sequence (Q99828 whole entry, looked up): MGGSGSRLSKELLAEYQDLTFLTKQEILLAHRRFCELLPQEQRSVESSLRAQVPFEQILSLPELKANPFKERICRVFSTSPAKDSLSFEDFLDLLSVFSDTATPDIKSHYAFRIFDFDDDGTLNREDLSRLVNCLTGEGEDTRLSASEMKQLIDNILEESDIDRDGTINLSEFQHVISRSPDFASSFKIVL
Summary of the method: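 Fluorescence polarization with 1 uM CIB1-GST and 100 nM FITC-alphaIIb peptide in HEPES pH 7.4, NaCl, 5 mM CaCl2, Tween20. Compounds at up to 114 uM final, preincubated with protein 15 min; read after 15 min more at RT.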

[10] = target: Calcium and integrin-binding protein 1 (Homo sapiens) (UniProt Q99828); assay: Primary qHTS for Identification of Calcium Integrin Binding Protein 1 (CIB1) Competitor (AID 1508620);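 further: GST tagged CIB1 binding a fluorescein labelled alphaIIb integrin peptide tracer; top concentration of the series differs between compounds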
Summary of the method: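 CIB1-GST (1 uM final) and compound incubated 15 min at room temperature before adding FITC-alphaIIb peptide tracer (100 nM final). Competition for binding read by fluorescence polarization (ex 480, em 540) after another 15 min at room temperature.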

[11] = Primary qHTS for small molecule stabilizers of the endoplasmic reticulum resident proteome: Secreted ER Calcium Modulated Protein (SERCaMP) assay (AID 1508630)
Summary of the method: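 GLuc-SERCaMP-expressing SH-SY5Y cells, pretreated 16 h with compound, are challenged with thapsigargin to empty ER calcium stores; after 4 h, coelenterazine is added directly to the medium and luminescence is imaged.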

[12] = target: Cytochrome P450 2D6 (Homo sapiens) (UniProt P10635); assay: Cytochrome P450 family 2 subfamily D member 6 (CYP2D6) small molecule antagonists: luciferase biochemical (cell-free) qHTS assay (AID 1645840; active means well fitted curve in the direction sought with a large enough effect in the repeat runs; an effect the other way counts as inactive or inconclusive; further: nearly all actives have a fitted effect of over 55% in size; further: potency means the concentration at half of the fitted maximal effect)
Cytochrome P450 2D6 (Homo sapiens), sequence (P10635 whole entry, looked up): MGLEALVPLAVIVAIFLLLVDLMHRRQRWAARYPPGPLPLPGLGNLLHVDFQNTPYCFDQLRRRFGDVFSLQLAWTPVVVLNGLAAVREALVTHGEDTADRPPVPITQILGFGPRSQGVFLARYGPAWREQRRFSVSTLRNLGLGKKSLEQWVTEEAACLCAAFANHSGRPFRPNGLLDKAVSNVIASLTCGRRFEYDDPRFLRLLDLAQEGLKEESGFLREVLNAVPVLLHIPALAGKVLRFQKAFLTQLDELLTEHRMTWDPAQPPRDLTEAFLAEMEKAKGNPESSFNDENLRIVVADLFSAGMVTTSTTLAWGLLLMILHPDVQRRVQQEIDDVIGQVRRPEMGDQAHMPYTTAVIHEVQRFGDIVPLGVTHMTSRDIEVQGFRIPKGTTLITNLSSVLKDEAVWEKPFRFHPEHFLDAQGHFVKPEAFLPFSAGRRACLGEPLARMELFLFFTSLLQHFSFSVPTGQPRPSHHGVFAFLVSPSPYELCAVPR
Summary of the method: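 P450-Glo luminescent screen: recombinant CYP2D6 enzyme–proluciferin substrate mix preincubated with compound 10 min at room temperature, then NADPH regeneration added for 1 h at room temperature. Detection reagent added for 20 min; luciferin light read as relative luminescence units.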

[13] = target: Cytochrome P450 2C9 (Homo sapiens) (UniProt P11712); assay: Cytochrome P450 family 2 subfamily C member 9 (CYP2C9) small molecule antagonists: luciferase biochemical (cell-free) qHTS assay (AID 1645842; active means well fitted curve in the direction sought with a large enough effect in the repeat runs; an effect the other way counts as inactive or inconclusive; further: nearly all actives have a fitted effect of over 55% in size; further: potency means the concentration at half of the fitted maximal effect)
Cytochrome P450 2C9 (Homo sapiens), sequence (P11712 whole entry, looked up): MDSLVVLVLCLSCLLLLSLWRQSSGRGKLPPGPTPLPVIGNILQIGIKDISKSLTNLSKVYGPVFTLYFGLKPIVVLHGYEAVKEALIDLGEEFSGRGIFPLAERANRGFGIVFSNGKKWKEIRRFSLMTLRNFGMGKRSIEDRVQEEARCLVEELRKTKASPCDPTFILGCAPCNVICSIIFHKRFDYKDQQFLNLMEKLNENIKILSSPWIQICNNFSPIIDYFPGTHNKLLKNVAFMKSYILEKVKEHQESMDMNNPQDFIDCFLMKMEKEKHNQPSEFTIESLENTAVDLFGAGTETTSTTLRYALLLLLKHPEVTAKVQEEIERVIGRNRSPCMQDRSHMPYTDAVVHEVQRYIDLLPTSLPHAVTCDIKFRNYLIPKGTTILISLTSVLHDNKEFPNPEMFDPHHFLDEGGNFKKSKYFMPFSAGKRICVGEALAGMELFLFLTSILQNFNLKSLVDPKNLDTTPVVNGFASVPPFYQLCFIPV
Summary of the method: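 Luminescence, after 20 min with luciferin detection reagent, reflected CYP2C9 turnover during a 1 h NADPH-driven reaction at 37C. Enzyme-substrate mix contained 0.4% bovine serum albumin and was preincubated with compound 10 min at room temperature.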

[14] = target: Papain (Carica papaya) (UniProt P00784); assay: Primary qHTS assay for inhibitors of the protease papain (AID 1645873);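 further: papain turnover of Z-FR-AMC read as the AMC fluorescence gain over 10 min; series mostly up to about 50 µM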
Papain (Carica papaya), sequence (P00784 whole entry, looked up): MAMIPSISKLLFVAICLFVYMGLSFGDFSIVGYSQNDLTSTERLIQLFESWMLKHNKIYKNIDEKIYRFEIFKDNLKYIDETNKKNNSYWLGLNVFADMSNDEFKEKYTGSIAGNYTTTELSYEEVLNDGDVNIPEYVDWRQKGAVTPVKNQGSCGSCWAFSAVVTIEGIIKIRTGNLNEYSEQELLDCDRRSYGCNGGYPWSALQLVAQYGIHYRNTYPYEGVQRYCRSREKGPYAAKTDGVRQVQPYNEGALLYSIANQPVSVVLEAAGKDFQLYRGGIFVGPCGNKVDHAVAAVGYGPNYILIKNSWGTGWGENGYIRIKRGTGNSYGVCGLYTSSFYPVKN

[15] = A High-Content qHTS Against Drug Library for the Identification of Small Molecules that Inhibit DYT1 Early Onset Primary Dystonia-Associated Cell Pathology (AID 1645839; calls by dose curve; further: series mostly up to about 46 µM)
Summary of the method: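 In this high-content image screen, delE TorsinA mislocalization in inducible Flp-In 293 cells is scored as %pathology, with cell count serving as the counterscreen. Compound exposure lasts 48 h under tetracycline induction in reduced-serum medium.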

[16] = Cell Viability qHTS for small molecule stabilizers of the endoplasmic reticulum resident proteome (AID 1508629); details: cell viability counter-screen, 100 nM thapsigargin for final 4 h;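 further: human SH-SY5Y neuroblastoma cells carrying the GLuc-SERCaMP reporter; compound exposure about 46 h in total before the viability read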
[17] = Counterscreen qHTS for small molecule stabilizers of the endoplasmic reticulum resident proteome: GLuc-NoTag assay (AID 1508627);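 further: SH-SY5Y cells given compound then 100 nM thapsigargin to empty ER calcium; series mostly up to about 76 µM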
Summary of the method: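 Luminescence of Gaussia luciferase secreted into the medium (coelenterazine, 0.07x final, unlysed cells) was the read-out. Human SH-SY5Y neuroblastoma cells constitutively secreting untagged GLuc received compound for 19 h, then 100 nM thapsigargin for 4 h.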

[18] = qHTS to identify inhibitors of the type 1 interferon - major histocompatibility complex class I in skeletal muscle: primary screen against the NCATS Mechanism Interrogation Plate v5.0 (MIPE) Libary (AID 1347411); further: nearly all actives have a fitted effect of over 65% in size
Summary of the method: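 Luminescence from HiBiT-tagged endogenous HLA-B*08:01 served as the MHC class I read-out. CRISPR-engineered C25cl48 human myoblasts received 4.0 ng/ml IFN-beta plus compound for 24 hrs, with an 11-point, 1:3 series topping at 46 uM final.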

Row | Compound | Potency [1] | Potency [2] | outcome [3] | Potency [4] | outcome [5] | outcome [6] | Potency [7] | Potency [8] | outcome [9] | Potency [10] | Potency [11] | Potency [12] | Potency [13] | Potency [14] | Potency [15] | max response [16] [%] | Potency [17] | Potency [18]
1 | C[N+](C)(C)CCOC(=O)CCC(=O)OCC[N+](C)(C)C | inactive | inactive | inactive | inactive | inactive | inactive | inactive | inactive | inactive | inactive | inactive | inactive | inactive | inactive | – | – | – | –
2 | C[C@@H](O)[C@H]1C(=O)N2C(C(=O)O)=C(SCCN=CN)C[C@H]12 | inactive | inactive | inactive | inactive | inactive | inactive | inactive | inactive | inactive | inactive | inactive | inactive | – | inactive | inactive | – | – | –
3 | COC(=O)[C@@H](N)Cc1ccc(O)c(O)c1 | inactive | inactive | inactive | inactive | inactive | inactive | inactive | inactive | inactive | inactive | – | inactive | inactive | inactive | inactive | -5.59 | – | –
4 | CCCOc1ccccc1-c1nc2n[nH]nc2c(=O)[nH]1 | inactive | inactive | inactive | inactive | inactive | inactive | inactive | inactive | – | inactive | inactive | inactive | inactive | inactive | inactive | – | – | –
5 | CC(C)NNC(=O)c1ccncc1 | inactive | inactive | inactive | inactive | inactive | inactive | inactive | inactive | inactive | inactive | inactive | inactive | inactive | inactive | – | – | – | –
6 | CN(C)CC[C@@H](c1ccc(Br)cc1)c1ccccn1 | inactive | inactive | inactive | inactive | inactive | inactive | inactive | inactive | inactive | inactive | inactive | 4.9 µM (active) | inactive | inactive | inactive | – | inactive | –
7 | NC1=NCC2c3ccccc3Cc3ccccc3N12 (stereo unspecified) | inactive | inactive | inactive | inactive | inactive | inactive | inactive | inactive | inactive | inactive | inactive | 1.55 µM (active) | inactive | inactive | – | – | – | –
8 | C[C@]12CC[C@@H]3c4ccc(O)cc4C[C@@H](CCCCCCCCCS(=O)CCCC(F)(F)C(F)(F)F)[C@H]3[C@@H]1CC[C@@H]2O (stereo partly specified) | inactive | inactive | inactive | inactive | inactive | inactive | inactive | inactive | inactive | inactive | inactive | inactive | 1.38 µM (active) | inactive | – | – | – | –
9 | C[C@]12CCC(=O)C=C1CC[C@@H]1[C@@H]2CC[C@@]2(C)[C@H]1CC[C@]2(O)C(=O)CO | inactive | inactive | inactive | inactive | inactive | inactive | inactive | inactive | inactive | inactive | inactive | inactive | inactive | – | inactive | – | – | –
10 | CCOC(=O)c1cnc2c(cnn2CC)c1NN=C(C)C | inactive | inactive | inactive | inactive | inactive | inactive | – | inactive | inactive | inactive | inactive | inactive | 13.8 µM (active) | – | inactive | 4.21 | inactive | –
11 | O=c1[nH]c(=O)n([C@H]2C[C@H](O)[C@@H](CO)O2)cc1Br | inactive | inactive | inactive | inactive | inactive | inactive | inactive | inactive | inactive | inactive | inactive | inactive | inactive | inactive | – | – | – | –
12 | C(=C\c1ccccc1)/CN1CCN(C(c2ccccc2)c2ccccc2)CC1 | inactive | inactive | inactive | inactive | inactive | inactive | – | inactive | inactive | inactive | – | – | – | inactive | – | – | inactive | –
13 | CCNC(=O)N1CCN(CCCC(c2ccc(F)cc2)c2ccc(F)cc2)CC1 | inactive | inactive | inactive | inactive | inactive | inactive | inactive | inactive | inactive | inactive | – | – | inactive | inactive | – | – | – | –
14 | O=C1CC2(CCCC2)CC(=O)N1CCCCN1CCN(c2ncccn2)CC1 | inactive | inactive | inactive | inactive | inactive | inactive | inactive | inactive | inactive | inactive | inactive | 17.4 µM (active) and 13.5 µM (active) | inactive | inactive | inactive | – | – | –
15 | O=C(O)CN(CCN(CC(=O)O)CC(=O)O)CCN(CC(=O)O)CC(=O)O | inactive | inactive | inactive | inactive | inactive | inactive | inactive | inactive | inactive | inactive | inactive | inactive | inactive | inactive | inactive | 25 | inactive | –
16 | C[C@]12CCC(=O)C=C1CC[C@@H]1[C@@H]2C(=O)C[C@@]2(C)[C@H]1CC[C@]2(O)C(=O)CO | inactive | inactive | inactive | inactive | inactive | inactive | inactive | inactive | inactive | inactive | inactive | inactive | inactive | – | – | – | – | –
17 | COc1ccc([C@@H]2Sc3ccccc3N(CCN(C)C)C(=O)[C@@H]2OC(C)=O)cc1 | inactive | inactive | inactive | inactive | inactive | inactive | inactive | inactive | inactive | inactive | inactive | inactive | inactive | inactive | – | – | – | inactive
